Data as given in PubChem BioAssay (NCI).
About 83,000 compounds went through this panel and 20% of them were active in at least one assay; those are over-represented in the sample as a whole.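 For each line, cells grew in 96-well plates with the test compound present at a single concentration for 48 hours.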 Values without a mark were called inactive. Activity calls are given as the source filed them. How the source made its calls: active means growth percent below 10; inactive means the rest.

Tests used:
Test in all cases: NCI-60 one-dose screen, 48 h (100 = growth as untreated, 0 = no growth, -100 = all killed)
Conditions in all cases: 10 µM unless noted
HCT-15 colon = tested on: HCT-15 colon
HT29 colon = tested on: HT29 colon
SNB-75 CNS = tested on: SNB-75 CNS
SNB-19 CNS = tested on: SNB-19 CNS
U251 CNS = tested on: U251 CNS
PC-3 prostate = tested on: PC-3 prostate
SK-MEL-5 melanoma = tested on: SK-MEL-5 melanoma
UACC-62 melanoma = tested on: UACC-62 melanoma
LOX IMVI melanoma = tested on: LOX IMVI melanoma
SK-MEL-28 melanoma = tested on: SK-MEL-28 melanoma
SK-MEL-2 melanoma = tested on: SK-MEL-2 melanoma
EKVX NSCLC = tested on: EKVX NSCLC
SN12C renal = tested on: SN12C renal
UO-31 renal = tested on: UO-31 renal
TK-10 renal = tested on: TK-10 renal
ACHN renal = tested on: ACHN renal
CAKI-1 renal = tested on: CAKI-1 renal
A498 renal = tested on: A498 renal
CCRF-CEM leukemia = tested on: CCRF-CEM leukemia
MOLT-4 leukemia = tested on: MOLT-4 leukemia

Row | SMILES | growth (HCT-15 colon) | growth (HT29 colon) | growth (SNB-75 CNS) | growth (SNB-19 CNS) | growth (U251 CNS) | growth (PC-3 prostate) | growth (SK-MEL-5 melanoma) | growth (UACC-62 melanoma) | growth (LOX IMVI melanoma) | growth (SK-MEL-28 melanoma) | growth (SK-MEL-2 melanoma) | growth (EKVX NSCLC) | growth (SN12C renal) | growth (UO-31 renal) | growth (TK-10 renal) | growth (ACHN renal) | growth (CAKI-1 renal) | growth (A498 renal) | growth (CCRF-CEM leukemia) | growth (MOLT-4 leukemia)
1 | CN(C)Cc1cc(C(C)(C)C)cc(Br)c1O | 95.6% | 81.8% | 91.5% | 113% | 107% | 90.5% | 96.1% | 101% | 103% | 112% | 113% | 96.8% | 105% | 98% | 100% | 108% | 91.6% | 90.6% | 116% | 110%
2 | Cc1oc(-c2ccc(Cl)cc2)nc1C1=NN(C(=O)c2ccncc2)C(c2ccccc2)C1 (stereo not given) | 91.3% | 96.6% | 92.8% | 80.3% | 92.8% | 83.7% | 97.3% | 72.9% | 92.7% | 89.7% | 97.2% | 95.8% | 88.7% | 59.5% | 114% | 92% | 76% | 78% | 93.4% | 77.1%
3 | O=C(Nc1ccc(Oc2cccc(Cl)c2)c(Cl)c1)c1cccnn1 | 56.7% | 89.9% | 77.7% | 89.5% | 76.7% | 57.2% | 83.8% | 74.7% | 88.5% | 99.4% | 102% | 87.3% | 83.2% | 64.9% | 75% | 97.9% | 80.8% | 87.4% | 84% | 80.1%
4 | Fc1cccc(-c2nc(-c3c[nH]c4ncccc34)cs2)c1 | 82.9% [100 µM] | 76% [100 µM] | -14.1% [100 µM] (active) | 70.8% [100 µM] | 33.7% [100 µM] | 59.6% [100 µM] | 50.6% [100 µM] | 73.1% [100 µM] | 74.3% [100 µM] | 89.2% [100 µM] | 117% [100 µM] | 28.6% [100 µM] | 62.7% [100 µM] | 61.1% [100 µM] | 18% [100 µM] | 22% [100 µM] | -11.1% [100 µM] (active) | 76.6% [100 µM] | 72% [100 µM] | 71.8% [100 µM]
5 | COCCn1cc(-c2csc(-c3c[nH]c4ccc(F)cc34)n2)c2cccnc21 | 14.7% | 11.8% | 39.7% | 58.1% | 32.5% | 22.5% | 1.53% (active) | 42.5% | 21.8% | 46.6% | 25.3% | 38% | 66.7% | 38.4% | 33.1% | 41.9% | 45.3% | 9.07% (active) | 20.1% | 14.2%
6 | O=C(Cc1ccc(/C=C/C(=O)c2ncc[nH]2)cc1)Nc1cc(F)c(F)c(F)c1 | 11.9% | 18.1% | 44.8% | 43.4% | 8.91% (active) | 48.2% | 97.7% | 74.5% | -3.1% (active) | 103% | 114% | 92.7% | 56.2% | 46.7% | 87.5% | 93.2% | 56.2% | 84.8% | 20.3% | 26.7%
7 | COCCn1cc(-c2nc(-c3cn(CCOC)c4ncccc34)cs2)c2cc(F)ccc21 | 17.8% | 57.6% | 77.4% | 90.4% | 69.8% | 39.2% | 14.4% | 61.8% | 64.3% | 91% | 73.8% | 23.2% | 82.3% | 68.3% | 28.2% | 76.7% | 86.4% | 73.3% | 72.5% | 68.9%
8 | Cc1ccc2cnc(N)c(C#Cc3cc(C(=O)Nc4ccc(CN5CCN(C)CC5)c(C(F)(F)F)c4)cnc3C)c2c1 | -40.5% (active) | -62.7% (active) | -17.1% (active) | 17.4% | -80.7% (active) | -86.9% (active) | 26.8% | 7.26% (active) | -71% (active) | -84.9% (active) | 6.23% (active) | 12.6% | 2.6% (active) | -82% (active) | 39.7% | -100% (active) | -35.7% (active) | -75.9% (active) | -34.8% (active) | -5.68% (active)
